14 compounds from PubChem BioAssay can be followed below.

Test [1] can be described thus: circadian clock period modulators, cell-based, LOPAC library, luminescence reporter (AID 2774).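 Further: values are relative to mean of DMSO wells on each plate.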 Particulars: circadian reporter cells, at 7 µM, actives lie on both sides.
In test [2] the test system is Hepatitis C virus NS3 helicase. Briefly: HCV NS3 helicase inhibitors, primary screen, biochemical, fluorescence polarization, LOPAC1280 library (AID 687035; in the data active means inhibition above about 37%). Particulars: Purified HCV NS3 helicase, Cy5-dT15 ssDNA binding fluorescence polarization; stronger effect = higher value; concentration not given here.
Test [3] can be described thus: Cy5 fluorescence quenching or enhancement artefacts, artefact control for HCV NS3 helicase inhibitor project, biochemical, LOPAC1280 (AID 687037). Particulars: Cy5-DNA-NS3h complex fluorescence interference counterscreen. (The purpose of a counterscreen is to sort out artefacts and off-target activity.)
For test [4], the system named is Aerobactin synthetase IucA (Klebsiella pneumoniae, hypervirulent). Put plainly: IucA enzyme inhibition, biochemical, LOPAC library, absorbance readout (AID 1346212).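 Further: 100% = no compound wells and 0% = no enzyme wells.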 Particulars: IucA enzyme assay, absorbance (OD) readout; stronger effect = lower value;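 tested at 8 µM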.
The nature of test [5]: sensitizers of A549 cells to miR-34 induction, primary screen, imaging, A549 dox-inducible miR-34, nuclei and caspase counts (AID 1347080;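 active means compounds whose cell count with miR-34 switched on is under 0.7 times the count with it off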). Particulars: A549 miR-34 inducible, Hoechst nuclei count, 48 h.
The nature of test [6]: phospholipid biosynthesis inhibitors in animal cells, primary screen, cell-based, LOPAC library, screen 4 (AID 1347384). Particulars: phospholipid biosynthesis inhibition screen, at 10 µM.
A short description of test [7]: viability rescue of complex I mutant cybrids, primary screen, cell-based, galactose medium, ATP luminescence (AID 1645843;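 active means z-score of at least 1.8 in each of two replicates, scored against plate mean and spread of sample wells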;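 further: positive z means more ATP and so rescue of galactose-driven cybrid death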). Particulars: complex I mutant cybrid cells, 72 h, stronger effect = higher value.
[8] abbreviates: measured here: relative caspase fold change +Dox/-Dox.
Setting [9] is: measured here: total cells with miR-34 induction, stronger effect = lower value.
The mark [10] stands for this setting: measured here: total cells without miR-34 induction.

SMILES strings stand for the structures. The source made the active and inactive calls. Unless noted, how the calls were made is not given here.

One may read the inhibition as the drop in the measured response relative to a control, in per cent. As a reminder, the remaining activity is the signal under treatment as a percentage of the control signal. Regarding `O=C(O)[C@@H]1CCN1`, the period change in test [1] is 0.09 h (inactive). For the same compound, the inhibition in test [2] is -5% (inactive). Besides, in test [3], the fluorescence ratio (interference) was 0.9 (inactive). Besides, in test [4], the remaining activity is 122% (inactive). For the same compound, the values for the fold change in test [5] (stronger effect = lower value) and in test [5] (setting [8]) were 1.03 (inactive) and 1.27, respectively. Further, the cell count in test [5] (setting [9]) was determined as 10700; in test [5] (setting [10]) it was 10400. Also, the outcome in test [6] was inactive. Also, the z-score in test [7] was 0.2 (inactive).
In the case of `CC(=O)NBr`, the period change in test [1] was 0.03 h (inactive). The inhibition in test [2] was -1% (inactive). Besides, the fluorescence ratio (interference) in test [3] was 0.9 (inactive). The remaining activity in test [4] was 100% (inactive). Besides, the fold change in test [5] (stronger effect = lower value) was 1.03 (inactive); in test [5] (setting [8]), 2.31. Moreover, the cell count in test [5] (setting [9]) was determined as 10500; in test [5] (setting [10]), 10100. Moreover, the compound was classed as inactive in test [6]. In test [7], the z-score is 0.61 (inactive).
As to `CC(C)Oc1cccnc1N(C)C1CCN(Cc2ccccc2)CC1`, the period change in test [1] was 0.225 h (inactive). In addition, in test [2], the inhibition is -3% (inactive). In test [3], the fluorescence ratio (interference) is 1 (inactive). Also, the remaining activity in test [4] was 99.8% (inactive). In addition, the fold change in test [5] (stronger effect = lower value) was 0.905 (inactive); in test [5] (setting [8]), 1.08. Also, the values for the cell count in test [5] (setting [9]) and in test [5] (setting [10]) were 8620 and 9520, respectively. Also, in test [6], the outcome was inactive. Besides, in test [7], the z-score is -0.4 (inactive).
On to `CP(=O)(O)C1=CCNCC1`, for which the period change in test [1] is 0.005 h (inactive). In addition, the inhibition in test [2] was -5% (inactive). In test [3], the fluorescence ratio (interference) was 1 (inactive). Further, in test [4], the remaining activity is 95.4% (inactive). Besides, the fold change in test [5] (stronger effect = lower value) is 0.981 (inactive); in test [5] (setting [8]) it was 1.49. Moreover, the cell count in test [5] (setting [9]) was determined as 9760; in test [5] (setting [10]) it was 9940. For the same compound, the compound was classed as inactive in test [6]. The z-score in test [7] was 0.2 (inactive).
With `C[N+](C)(C)CCOC(=O)CBr`, the period change in test [1] was 0.015 h (inactive). Also, in test [2], the inhibition is -2% (inactive). Further, the fluorescence ratio (interference) in test [3] is 1 (inactive). The remaining activity in test [4] was 126% (inactive). Also, the values for the fold change in test [5] (stronger effect = lower value) and in test [5] (setting [8]) were 1.01 (inactive) and 2.27, respectively. For the same compound, the cell count in test [5] (setting [9]) and in test [5] (setting [10]) was 10100 throughout. Besides, the outcome in test [6] was inactive. Besides, the z-score in test [7] is 0.69 (inactive).
In the case of `Cc1sc2ccccc2c1CC1=NCCN1`, the period change in test [1] is 0.055 h (inactive). The inhibition in test [2] is -3% (inactive). Moreover, the fluorescence ratio (interference) in test [3] was 0.9 (inactive). In addition, in test [4], the remaining activity was 99.1% (inactive). Also, the fold change in test [5] (stronger effect = lower value) was 1.03 (inactive); in test [5] (setting [8]), 1.95. For the same compound, the cell count in test [5] (setting [9]) was 9870; in test [5] (setting [10]) it was 9550. In test [6], the compound was classed as inactive. Also, in test [7], the z-score was -0.09 (inactive).
As for `CNCCc1c[nH]c2ccc(O)cc12`, the period change in test [1] is 0.02 h (inactive). In test [2], the inhibition is -6% (inactive). In addition, the fluorescence ratio (interference) in test [3] is 0.9 (inactive). Besides, the remaining activity in test [4] is 121% (inactive). Further, the fold change is 1.03 (inactive) in test [5] (stronger effect = lower value) and 1.46 in test [5] (setting [8]). Further, the figures for the cell count in test [5] (setting [9]) and in test [5] (setting [10]) were 10900 and 10600, respectively. Besides, in test [6], the compound was called inactive. In test [7], the z-score is 0.2 (inactive).
In the case of `CCCN1CC[C@@H]2c3cc(O)ccc3CC[C@@H]21`, in test [1], the period change is -0.045 h (inactive). The inhibition in test [2] is -4% (inactive). The fluorescence ratio (interference) in test [3] was 0.9 (inactive). Besides, in test [4], the remaining activity was 105% (inactive). Moreover, the fold change in test [5] (stronger effect = lower value) is 1.1 (inactive); in test [5] (setting [8]) it was 0.654. Moreover, the cell count in test [5] (setting [9]) worked out at 11000; in test [5] (setting [10]), 10000. In test [6], the result was inactive. In addition, the z-score in test [7] was 0.605 (inactive).
Take `CC(Cc1ccc(OCC(=O)O)cc1)NCC(O)c1cccc(Cl)c1` (stereo not given): the period change in test [1] is -0.08 h (inactive). The inhibition in test [2] is -4% (inactive). In addition, the fluorescence ratio (interference) in test [3] is 1 (inactive). Moreover, the remaining activity in test [4] was 122% (inactive). In addition, the fold change in test [5] (stronger effect = lower value) was 1.04 (inactive); in test [5] (setting [8]), 2.14. The cell count in test [5] (setting [9]) worked out at 11000; in test [5] (setting [10]), 10600. The call in test [6] was inactive. Besides, in test [7], the z-score is 0.62 (inactive).
Regarding `OCc1cnc[nH]1`, the period change in test [1] was 0.065 h (inactive). Besides, the inhibition in test [2] is 0% (inactive). In addition, in test [3], the fluorescence ratio (interference) is 1 (inactive). Moreover, in test [4], the remaining activity was 102% (inactive). Also, the fold change was 0.96 (inactive) in test [5] (stronger effect = lower value) and 1.56 in test [5] (setting [8]). For the same compound, the cell count is 10400 in test [5] (setting [9]) and 10800 in test [5] (setting [10]). In test [6], the compound was classed as inactive. Besides, the z-score in test [7] was 0.255 (inactive).
Take `Clc1cc(I)cc(Cl)c1NC1=NCCN1`: in test [1], the period change is 0.11 h (inactive). Besides, the inhibition in test [2] is -6% (inactive). The fluorescence ratio (interference) in test [3] was 0.9 (inactive). Also, the remaining activity in test [4] was 117% (inactive). The fold change in test [5] (stronger effect = lower value) is 1.15 (inactive); in test [5] (setting [8]), 1.05. In addition, the cell count in test [5] (setting [9]) was 11200; in test [5] (setting [10]), 9770. The compound was called inactive in test [6]. Also, the z-score in test [7] is 0.175 (inactive).
As to `COc1ccc2c(c1O)-c1cccc3c1[C@@H](C2)N(C)CC3`, the period change in test [1] is -0.1 h (inactive). Moreover, the inhibition in test [2] was -4% (inactive). The fluorescence ratio (interference) in test [3] was 1 (inactive). Further, the remaining activity in test [4] is 102% (inactive). For the same compound, the fold change in test [5] (stronger effect = lower value) was 0.958 (inactive); in test [5] (setting [8]), 1.07. Besides, the cell count worked out at 7690 in test [5] (setting [9]) and 8030 in test [5] (setting [10]). Besides, the call in test [6] was inactive. Also, in test [7], the z-score is -0.76 (inactive).
`CN1CCc2cccc(Cl)c2CC1`: the period change in test [1] is 0.06 h (inactive). Besides, the inhibition in test [2] was -4% (inactive). In addition, in test [3], the fluorescence ratio (interference) was 1 (inactive). Moreover, the remaining activity in test [4] is 114% (inactive). Further, the fold change is 1.03 (inactive) in test [5] (stronger effect = lower value) and 1.41 in test [5] (setting [8]). Besides, the results for the cell count in test [5] (setting [9]) and in test [5] (setting [10]) were 9920 and 9620, respectively. In addition, the result in test [6] was inactive. Moreover, the z-score in test [7] is 0.41 (inactive).
For the compound `NC(=O)COc1c(F)cc(SCCNS(=O)(=O)c2ccccc2)cc1F`, the period change in test [1] is -0.08 h (inactive). Besides, the inhibition in test [2] was -2% (inactive). Also, the fluorescence ratio (interference) in test [3] was 1 (inactive). In addition, the remaining activity in test [4] was 109% (inactive). Further, the fold change in test [5] (stronger effect = lower value) was 0.978 (inactive); in test [5] (setting [8]) it was 0.398. In addition, the cell count in test [5] (setting [9]) amounted to 9150; in test [5] (setting [10]) it was 9360. Also, the compound was classed as inactive in test [6]. In test [7], the z-score was 0.24 (inactive).
